Records with an inconclusive call do not appear. Values without a mark were called inactive. The source made the active and inactive calls. Unless noted, calls come from the whole dose curve; as a rule, active = well fitted curve in the direction sought with a large enough effect in the repeat runs; inconclusive = weak or mixed curves; inactive = no such curve, though single readings can be large; an effect the other way counts as inactive or inconclusive.

Experimental findings from PubChem BioAssay (Tox21) are described below.

Experiment [1] has as its target Aryl hydrocarbon receptor (Homo sapiens) (UniProt P35869). The experiment can be described thus: qHTS assay to identify small molecule that activate the aryl hydrocarbon receptor (AhR) signaling pathway (AID 743085).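 For activation: HG2L7.5c1 human HepG2 liver cells with stably integrated DRE-driven firefly reporter; series mostly up to about 70 µM.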 Note: nearly all actives have a fitted effect of over 15% in size. Note: potency is the fitted concentration of half-maximal effect. An outline of the steps: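 AhR agonist activity is inferred from enhanced light output of a DRE-controlled firefly luciferase reporter in HepG2 cells, measured with ONE-Glo following 24 h treatment at 37C.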

Experiment [2] in a line: qHTS assay to identify small molecule that activate the aryl hydrocarbon receptor (AhR) signaling pathway - cell viability counter screen (AID 743086).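 Note: HepG2 liver cells carrying the AhR DRE luciferase reporter; series mostly up to about 70 µM; nearly all actives have a fitted effect of over 45% in size.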 An outline of the steps: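 HepG2-AhR-luc (HG2L7.5c1) cells, 4000/well, were preincubated 5 h at 37C, exposed to compound in qHTS format for 24 hr at 37C, then given CellTiter-Fluor for 30 min; viability was read as fluorescence in the reporter wells.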

The target in experiment [3] is Peroxisome proliferator-activated receptor gamma (Homo sapiens) (UniProt P37231). The experiment can be described thus: qHTS assay to identify small molecule agonists of the peroxisome proliferator-activated receptor gamma (PPARg) signaling pathway (AID 743094; active = well fitted activation curve with a large enough effect in the signal ratio in the repeat runs, not every such curve was filed as active; the % refers to the signal ratio). An outline of the steps: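 GeneBLAzer PPARg UAS-bla HEK293H cells carrying a stably integrated beta-lactamase reporter were pre-incubated 5 h at 37C, then exposed to compounds in DMSO for 17 h at 37C; LiveBLAzer B/G FRET substrate was added for 1 h at room temperature and fluorescence read.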

Experiment [4] shares this target. The experiment can be described thus: qHTS assay to identify small molecule antagonists of the peroxisome proliferator-activated receptor gamma (PPARg) signaling pathway (AID 743191; calls by dose curve; note: series mostly up to about 63 µM; nearly all actives have a fitted effect of over 30% in size). In short, it runs like this:
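GeneBLAzer PPARg UAS-bla HEK293H cells carrying a UAS-driven beta-lactamase reporter were plated at 3000 cells/well, preincubated 5 h at 37C, then given compound for 17 h at 37C; LiveBLAzer B/G FRET substrate was read after 1 h at room temperature.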

Experiment [5] in a line: qHTS assay to identify small molecule antagonists of the peroxisome proliferator-activated receptor gamma (PPARg) signaling pathway - cell viability counter screen (AID 743194). Note: nearly all actives have a fitted effect of over 55% in size. In short, it runs like this:
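PPARg-UAS-bla HEK293H cells were plated, rested 5 h at 37 C, then treated with compounds plus rosiglitazone (50 nM final) for 17 h at 37 C; viability was then read by CellTiter-Glo luminescence after 30 min at room temperature.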

A short description of experiment [6]: qHTS assay for small molecule agonists of the antioxidant response element (ARE) signaling pathway - cell viability counter screen (AID 743203; calls by dose curve; note: nearly all actives have a fitted effect of over 55% in size). In short, it runs like this:
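CellSensor ARE-bla HepG2 cells, 2,000 per well, rested 5 hrs at 37C/5% CO2, then exposed to compound in DMSO for 16 hrs; viability read as CellTiter-Glo luminescence after 30 min at room temperature, in the reporter wells.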

A short description of experiment [7]: qHTS assay for small molecule activators of the heat shock response signaling pathway - cell viability counter screen (AID 743209). Note: nearly all actives have a fitted effect of over 50% in size. In short, it runs like this:
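CellSensor HSE-bla HeLa cells, plated overnight at 37 C/5% CO2, were exposed to compounds in DMSO for 5 h at 37 C. Viability was then read in the same wells by CellTiter-Glo luminescence after 30 min at room temperature.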

Experiment [8] in a line: qHTS assay for small molecule activators of the heat shock response signaling pathway (AID 743210; active = well fitted activation curve with a large enough effect in the signal ratio in the repeat runs, with a control signal flat, not every such curve was filed as active; the % refers to the signal ratio;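 note: HeLa cells with beta-lactamase reporter driven by heat shock elements; series mostly up to about 63 µM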). An outline of the steps:
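Reporter gene assay: HeLa cells stably bearing an HSE-bla construct, compound treatment 5 h at 37 C, LiveBLAzer substrate 2.5 h at RT, fluorescence intensity.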

Experiment [9] is described as follows: qHTS assay to identify small molecule agonists of the peroxisome proliferator-activated receptor delta (PPARd) signaling pathway - cell viability counter screen (AID 743211). Note: nearly all actives have a fitted effect of over 55% in size. In short, it runs like this:
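qHTS cell viability: PPARd-bla HEK293H; 17 h cpd, 37C; CellTiter-Glo, luminescence at 30 min RT.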

Experiment [10] concerns the target Peroxisome proliferator-activated receptor delta (Homo sapiens) (UniProt Q03181). Briefly: qHTS assay to identify small molecule agonists of the peroxisome proliferator-activated receptor delta (PPARd) signaling pathway (AID 743212; calls by dose curve). In short, it runs like this: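 A PPARd-bla HEK293H line with beta-lactamase under an Upstream Activator Sequence is treated with compounds at 37 C. Substrate loading for 2 h at room temperature precedes the fluorescence measurement.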

A short description of experiment [11]: qHTS assay to identify small molecule antagonists of the peroxisome proliferator-activated receptor delta (PPARd) signaling pathway - cell viability counter screen (AID 743213). Note: nearly all actives have a fitted effect of over 50% in size. In short, it runs like this:
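HEK293H PPARd UAS-bla cells, 5 h pre-incubation, compound + L165041 300 nM final, 17 h 37 C; B/G FRET substrate 2 h RT; then CellTiter-Glo 30 min RT, luminescence.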

The target in experiment [12] is Peroxisome proliferator-activated receptor delta (Homo sapiens) (UniProt Q03181). The experiment can be described thus: qHTS assay to identify small molecule antagonists of the peroxisome proliferator-activated receptor delta (PPARd) signaling pathway (AID 743215; active = well fitted inhibition curve with a large enough effect in the signal ratio in the repeat runs, not every such curve was filed as active; the % refers to the signal ratio;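 note: cells stimulated with agonist L165041 at 300 nM final during compound exposure; series mostly up to about 62 µM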). An outline of the steps: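 PPARd UAS-bla HEK293H cells were pre-incubated 5 h at 37 C, then given test compounds in DMSO plus agonist L165041 (300 nM final). After 17 h at 37 C, beta-lactamase FRET substrate was added; fluorescence read after 2 h at room temperature.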

Experiment [13] in a line: qHTS assay to identify small molecule agonists of the farnesoid-X-receptor (FXR) signaling pathway - cell viability counter screen (AID 743218). Note: nearly all actives have a fitted effect of over 45% in size. An outline of the steps:
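FXR-UAS-bla HEK 293T cells, plated 5 h at 37 C, were exposed to compounds for 16 h at 37 C. CellTiter-Glo was then added to the same wells as the bla readout; luminescence read after 30 min at room temperature.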

Experiment [14] in a line: qHTS assay to identify small molecule antagonists of the farnesoid-X-receptor (FXR) signaling pathway - cell viability counter screen (AID 743221; active = well fitted cell-killing curve with a large enough effect in the repeat runs, not every such curve was filed as active; note: nearly all actives have a fitted effect of over 50% in size). In short, it runs like this:
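After a 5 h settling period, FXR-bla HEK 293T cells receive compound and chenodeoxycholic acid (50 uM final) and incubate 16 h at 37 C; CellTiter-Glo luminescence, read after 30 min at room temperature, reports cell viability.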

Experiment [15] concerns the target Vitamin D3 receptor (Homo sapiens) (UniProt P11473). Briefly: qHTS assay to identify small molecule agonists of the vitamin D receptor (VDR) signaling pathway (AID 743222; calls by dose curve). An outline of the steps:
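VDR-bla cells were plated 4 h at 37C/5% CO2, then exposed to compounds in DMSO for 16 h. After LiveBLAzer B/G FRET substrate addition and 2 h at room temperature, beta-lactamase reporter fluorescence was read.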

The nature of experiment [16]: qHTS assay for small molecule agonists of the antioxidant response element (ARE) signaling pathway (AID 743202; active = well fitted activation curve with a large enough effect in the signal ratio in the repeat runs, not every such curve was filed as active; the % refers to the signal ratio). In short, it runs like this: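 Compounds delivered in DMSO to ARE-bla HepG2 cells (2,000 cells/well, pre-incubated 5 h) and left 16 h at 37 C. LiveBLAzer B/G FRET substrate then added for 2 h at RT before fluorescence reading.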
The nature of experiment [17]: qHTS assay to identify small molecule agonists of the vitamin D receptor (VDR) signaling pathway - cell viability counter screen (AID 743224). Note: series mostly up to about 63 µM; nearly all actives have a fitted effect of over 50% in size. In short, it runs like this: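 VDR-bla cells were preincubated 4 h at 37C/5% CO2, then exposed to compounds for 16 h. After the 2 h room-temperature bla FRET read, CellTiter-Glo was added to the same wells and luminescence read after 30 min.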

The target of experiment [18] is Vitamin D3 receptor (Homo sapiens) (UniProt P11473). Briefly: qHTS assay to identify small molecule antagonists of the vitamin D receptor (VDR) signaling pathway (AID 743223; active = well fitted inhibition curve with a large enough effect in the signal ratio in the repeat runs, not every such curve was filed as active; the % refers to the signal ratio). An outline of the steps:
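Reporter line VDR-bla; stimulus 1alpha,25-(OH)2 vitamin D3, 3 nM final; compound co-addition, 16 h 37C/5% CO2; LiveBLAzer B/G substrate 2 h RT; fluorescence intensity.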

Experiment [19] concerns the target Bile acid receptor (Homo sapiens) (UniProt Q96RI1). The experiment can be described thus: qHTS assay to identify small molecule antagonists of the farnesoid-X-receptor (FXR) signaling pathway (AID 743217; active = well fitted inhibition curve with a large enough effect in the signal ratio in the repeat runs, not every such curve was filed as active; the % refers to the signal ratio). In short, it runs like this: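 FXR-UAS-bla HEK 293T cells pre-incubated 5 h at 37 °C, then exposed to compounds with chenodeoxycholic acid (50 uM final) for 16 h at 37 °C. Beta-lactamase reporter read by LiveBLAzer B/G FRET substrate fluorescence after 2 h at room temperature.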
% is set by controls: 0 for no effect and ±100 for the full control effect.

Peroxisome proliferator-activated receptor delta (Homo sapiens), sequence (Q03181 whole entry, looked up): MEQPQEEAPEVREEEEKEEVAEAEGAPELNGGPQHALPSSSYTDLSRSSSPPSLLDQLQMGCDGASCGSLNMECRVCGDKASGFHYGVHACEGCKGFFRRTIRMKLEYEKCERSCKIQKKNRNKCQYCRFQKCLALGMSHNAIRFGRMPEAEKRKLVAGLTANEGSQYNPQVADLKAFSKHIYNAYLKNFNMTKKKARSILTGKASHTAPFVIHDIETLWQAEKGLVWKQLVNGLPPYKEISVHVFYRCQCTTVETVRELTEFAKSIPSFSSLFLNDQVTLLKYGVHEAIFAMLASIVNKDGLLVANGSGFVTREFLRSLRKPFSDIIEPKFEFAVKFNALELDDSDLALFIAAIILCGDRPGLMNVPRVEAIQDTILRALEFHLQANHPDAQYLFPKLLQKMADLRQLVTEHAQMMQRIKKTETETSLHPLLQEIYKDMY
Aryl hydrocarbon receptor (Homo sapiens), sequence (P35869 whole entry, looked up): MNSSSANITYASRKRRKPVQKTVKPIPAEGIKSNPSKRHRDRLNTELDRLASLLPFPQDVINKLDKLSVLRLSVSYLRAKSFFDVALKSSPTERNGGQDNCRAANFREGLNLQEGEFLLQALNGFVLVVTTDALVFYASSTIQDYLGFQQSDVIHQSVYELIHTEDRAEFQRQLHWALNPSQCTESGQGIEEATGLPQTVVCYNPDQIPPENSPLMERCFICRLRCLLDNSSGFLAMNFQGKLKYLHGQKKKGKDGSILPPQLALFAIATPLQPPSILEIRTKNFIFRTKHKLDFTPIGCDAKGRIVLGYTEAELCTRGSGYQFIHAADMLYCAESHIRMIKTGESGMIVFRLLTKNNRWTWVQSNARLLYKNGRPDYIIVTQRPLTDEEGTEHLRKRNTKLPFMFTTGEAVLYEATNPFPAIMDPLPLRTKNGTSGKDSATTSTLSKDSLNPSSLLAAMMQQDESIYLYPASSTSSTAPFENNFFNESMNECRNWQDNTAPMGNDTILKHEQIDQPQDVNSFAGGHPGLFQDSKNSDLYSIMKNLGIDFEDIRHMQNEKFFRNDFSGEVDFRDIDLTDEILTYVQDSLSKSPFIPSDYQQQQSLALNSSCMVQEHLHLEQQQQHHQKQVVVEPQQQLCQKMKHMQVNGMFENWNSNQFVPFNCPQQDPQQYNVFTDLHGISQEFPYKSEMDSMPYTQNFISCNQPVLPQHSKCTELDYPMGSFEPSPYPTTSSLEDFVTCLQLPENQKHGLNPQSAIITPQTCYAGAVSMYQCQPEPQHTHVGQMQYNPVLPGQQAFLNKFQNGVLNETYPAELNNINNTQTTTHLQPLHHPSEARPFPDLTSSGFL
Peroxisome proliferator-activated receptor gamma (Homo sapiens), sequence (P37231 whole entry, looked up): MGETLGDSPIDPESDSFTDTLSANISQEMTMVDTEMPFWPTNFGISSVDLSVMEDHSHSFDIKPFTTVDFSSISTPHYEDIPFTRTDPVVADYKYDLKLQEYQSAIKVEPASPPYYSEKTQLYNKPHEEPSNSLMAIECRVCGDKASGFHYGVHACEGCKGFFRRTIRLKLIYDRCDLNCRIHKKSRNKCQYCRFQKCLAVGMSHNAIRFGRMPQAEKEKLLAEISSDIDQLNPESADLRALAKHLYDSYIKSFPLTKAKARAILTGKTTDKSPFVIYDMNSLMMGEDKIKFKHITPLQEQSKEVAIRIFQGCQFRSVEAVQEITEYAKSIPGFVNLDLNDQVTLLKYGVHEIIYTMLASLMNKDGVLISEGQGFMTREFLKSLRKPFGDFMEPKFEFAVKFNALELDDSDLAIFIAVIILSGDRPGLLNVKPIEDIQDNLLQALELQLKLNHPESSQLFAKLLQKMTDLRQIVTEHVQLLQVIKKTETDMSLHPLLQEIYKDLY
Vitamin D3 receptor (Homo sapiens), sequence (P11473 whole entry, looked up): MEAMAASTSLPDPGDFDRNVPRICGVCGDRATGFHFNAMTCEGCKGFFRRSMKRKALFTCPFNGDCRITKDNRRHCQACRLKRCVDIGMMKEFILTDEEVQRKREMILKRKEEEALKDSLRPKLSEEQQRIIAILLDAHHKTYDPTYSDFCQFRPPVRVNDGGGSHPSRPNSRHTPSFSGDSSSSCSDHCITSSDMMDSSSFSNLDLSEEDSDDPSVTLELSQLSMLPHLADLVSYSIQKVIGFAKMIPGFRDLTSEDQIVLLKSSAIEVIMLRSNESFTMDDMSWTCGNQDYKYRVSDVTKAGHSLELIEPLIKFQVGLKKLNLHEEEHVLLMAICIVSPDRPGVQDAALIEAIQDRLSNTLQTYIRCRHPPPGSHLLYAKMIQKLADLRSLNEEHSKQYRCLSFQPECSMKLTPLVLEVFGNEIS
Bile acid receptor (Homo sapiens), sequence (Q96RI1 whole entry, looked up): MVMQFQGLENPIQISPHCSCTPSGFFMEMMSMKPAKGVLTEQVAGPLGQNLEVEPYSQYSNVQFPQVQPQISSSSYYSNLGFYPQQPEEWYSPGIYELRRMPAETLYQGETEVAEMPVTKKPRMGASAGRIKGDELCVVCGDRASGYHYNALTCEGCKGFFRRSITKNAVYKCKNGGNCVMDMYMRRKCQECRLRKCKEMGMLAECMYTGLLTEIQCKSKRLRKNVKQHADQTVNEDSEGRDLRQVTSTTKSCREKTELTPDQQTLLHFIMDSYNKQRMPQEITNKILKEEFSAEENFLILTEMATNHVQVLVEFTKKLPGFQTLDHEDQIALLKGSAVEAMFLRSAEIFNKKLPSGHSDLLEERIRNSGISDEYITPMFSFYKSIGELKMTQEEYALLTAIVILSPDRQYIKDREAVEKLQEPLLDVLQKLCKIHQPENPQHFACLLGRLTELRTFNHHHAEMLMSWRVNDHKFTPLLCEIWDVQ

Turning to `COCCOC[C@H](CC1(C(=O)NC2CCC(C(=O)O)CC2)CCCC1)C(=O)Oc1ccc2c(c1)CCC2` (stereo partly specified), the Potency result in experiment [1], in [2], in [3] and in experiment [4] was “inactive” throughout. Also, the compound was classed as inactive in experiment [5], in experiment [6], in [7], in experiment [8], in [9] and in experiment [10]. For the same compound, the outcome in experiment [11], in experiment [12], in experiment [13], in experiment [14] and in [15] was inactive.
For `CCCCCCCCCCOc1cc2c(=O)c(C(=O)OCC)c[nH]c2cc1OCC`, the Potency entry in experiment [1], in experiment [2] and in [3] was “inactive” each time. Also, the activity change, negative = cytotoxicity in [5] is 22.1% [at 5.95 µM]; in experiment [7] it was 1.04% [at 5.95 µM]; in experiment [9], 8.81% [at 5.95 µM]; in experiment [14], 5.04% [at 5.95 µM]; in experiment [17], -0.151% [at 5.95 µM]. The figures for the activation in experiment [16] and in [8] were -0.445% [at 8.36 µM] and -0.938% [at 5.95 µM], respectively. Besides, in experiment [6], the viability change, negative = cytotoxic was -3.47% [at 8.36 µM]. In addition, the ratio activity, negative = inhibition in experiment [12] was 0.26% [at 6.26 µM].
In the case of `CCCCCCCCCCCCSC`, the Potency result in [1], in [2], in experiment [3] and in [4] was “inactive” each time. For the same compound, the compound was classed as inactive in [5], in experiment [6], in [7], in experiment [8], in experiment [9] and in experiment [10]. Besides, the compound was called inactive in experiment [14] and in experiment [17].
Regarding `O=C(c1ccccc1)C1(O)CCCCC1`, the Potency result in [1], in experiment [2], in experiment [3] and in experiment [4] was “inactive” in each case. For the same compound, the outcome in [5], in experiment [6], in experiment [7], in experiment [8], in experiment [9] and in experiment [10] was inactive. The compound was called inactive in experiment [11], in [12], in [13], in experiment [14], in [18] and in experiment [17].
For `CCCCOC(=O)CCC(C)=O`, the Potency entry in [1], in [2], in experiment [3] and in [16] was “inactive” in each case. The compound was classed as inactive in experiment [5], in experiment [6], in experiment [7], in [9], in experiment [10] and in [14]. Also, the call in [15] and in experiment [18] was inactive.
In the case of `C=CCOCC(O)CO` (stereo unspecified), the Potency result in experiment [1], in experiment [2], in experiment [3] and in experiment [4] was “inactive” in each case. The call in [5], in experiment [6], in experiment [7], in experiment [8], in experiment [9] and in [11] was inactive. The outcome in experiment [19], in experiment [13], in experiment [14], in experiment [15] and in experiment [17] was inactive.
As for `CC/C=C\CCOC(C)OCC` (stereo unspecified), the Potency entry in experiment [1], in experiment [2], in experiment [3] and in experiment [4] was “inactive” each time. Further, the compound was called inactive in experiment [5], in experiment [7], in [8], in [9], in experiment [10] and in experiment [11]. Besides, the compound was classed as inactive in experiment [12], in [13], in experiment [14], in [18] and in experiment [17].
As to `CC1=C(C/C=C(\C)CCC[C@H](C)CCC[C@H](C)CCCC(C)C)C(=O)c2ccccc2C1=O`, in experiment [1], the Potency was 26.6 µM (active). For the same compound, the Potency result in experiment [2], in [3] and in experiment [16] was “inactive” throughout. The result in experiment [5], in experiment [7], in [8], in experiment [9], in [10] and in [12] was inactive. Moreover, the call in [13], in experiment [14], in experiment [15], in experiment [18] and in [17] was inactive.
On to `C[C@@H]1C[C@H]2[C@@H]3C[C@H](F)C4=CC(=O)C(Cl)=C[C@]4(C)[C@@]3(F)[C@@H](O)C[C@]2(C)[C@@]1(O)C(=O)CO`, for which the Potency entry in experiment [1], in [2], in experiment [3] and in experiment [16] was “inactive” each time. Also, the outcome in experiment [5], in experiment [6], in experiment [7], in experiment [9], in experiment [10] and in [11] was inactive. In addition, the result in experiment [19], in [13], in [14] and in [17] was inactive.
